Measured values published in PubChem BioAssay AID1159580 (chemical genetic matrix, 2015).
Where “and” joins values, the source holds several entries; their conditions need not be identical. Equal entries are not always repeated. The whole screen tested about 5,500 compounds, of which about 2,000 (36%) were called active. Another 18% or so got no clear call; they are omitted. Cut-off read from the data, not from the text of the source: active = normalized growth mostly below about 0.91 (no sharp cut-off); inconclusive = no clear call, values can overlap the other calls; inactive = mostly above about 0.92. The list shows a part of the results.

Experiment: chemical genetic growth profiling, strain panel (AID 1159580);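 note: tested at 20 µM; growth read once vehicle control cultures reached saturation at 30 °C; 1 = growth at the plate median or of vehicle wells; lower values mean less growth of the strain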
Details: S. cerevisiae deletion strains, growth OD

Measured: normalized growth

NCC(O)(CS(=O)(=O)O)c1ccc(Cl)cc1 (configuration not stated)
inactive: locus YAL040C, strain CLN3, active compounds read low 1.07 | locus YCL061C, strain MRC1 (second series), active compounds read low 0.995 | locus YDR150W, strain NUM1, active compounds read low 1.02 | locus YER002W, strain NOP16, active compounds read low 1.02 | locus YGR078C, strain PAC10, active compounds read low 0.99 | locus YMR263W, strain SAP30, active compounds read low 1 | locus YNL153C, strain GIM3, active compounds read low 1 | locus YNL175C, strain NOP13, active compounds read low 0.979 | locus YNL197C, strain WHI3, active compounds read low 0.98 | locus YNL224C, strain SQS1, active compounds read low 1.01 | locus YOR083W, strain WHI5 (second series), active compounds read low 1 | locus YPL241C, strain CIN2, active compounds read low 1

COc1ccc([C@@H]2CC(=O)c3c(O)cc(O[C@@H]4O[C@H](CO[C@H]5O[C@@H](C)[C@H](O)[C@@H](O)[C@H]5O)[C@@H](O)[C@H](O)[C@H]4O)cc3O2)cc1O
inactive: locus YAL013W, strain DEP1, active compounds read low 0.995 | locus YAL021C, strain ccr4, active compounds read low 1.01 | locus YAL026C, strain drs2, active compounds read low 0.98 | locus YAL030W, strain snc1, active compounds read low 0.993 | locus YBL061C, strain skt5, active compounds read low 0.969 | locus YBR009C, strain hhf1, active compounds read low 0.937 | locus YBR021W, strain FUR4, active compounds read low 0.988 | locus YBR023C, strain chs3, active compounds read low 0.993 | locus YBR171W, strain sec66, active compounds read low 0.976 | locus YBR229C, strain ROT2, active compounds read low 0.993 | locus YBR231C, strain swc5, active compounds read low 0.987 | locus YBR279W, strain paf1, active compounds read low 0.986 | locus YCL011C, strain gbp2, active compounds read low 0.975 | locus YCL016C, strain dcc1, active compounds read low 0.995 | locus YCL029C, strain bik1, active compounds read low 0.971 | locus YCL061C, strain MRC1, active compounds read low 0.977 | locus YCL069W, strain vba3, active compounds read low 0.988 | locus YCR088W, strain abp1, active compounds read low 0.989 | locus YDL005C, strain med2, active compounds read low 0.98 | locus YDL035C, strain GPR1, active compounds read low 0.991 | locus YDL040C, strain nat1, active compounds read low 0.993 | locus YDL074C, strain BRE1, active compounds read low 0.984 | locus YDL101C, strain DUN1, active compounds read low 0.994 | locus YDL185W, strain tfp1, active compounds read low 0.98 | locus YDL192W, strain arf1, active compounds read low 0.993 | locus YDR001C, strain nth1, active compounds read low 0.99 | locus YDR069C, strain doa4, active compounds read low 0.985 | locus YDR101C, strain arx1, active compounds read low 0.968 | locus YDR137W, strain rgp1, active compounds read low 1.04 | locus YDR159W, strain sac3, active compounds read low 0.977 | locus YDR162C, strain NBP2, active compounds read low 1.01 | locus YDR195W, strain ref2 0.932 | locus YDR297W, strain sur2, active compounds read low 0.98 | locus YDR318W, strain mcm21, active compounds read low 0.994 | locus YDR334W, strain swr1, active compounds read low 0.998 | locus YDR335W, strain msn5, active compounds read low 0.982 | locus YDR388W, active compounds read low 0.977 | locus YDR392W, strain spt3, active compounds read low 0.907 | locus YDR502C, strain sam2, active compounds read low 0.981 | locus YEL003W, strain gim4, active compounds read low 0.982 | locus YEL037C, strain rad23, active compounds read low 0.991 | locus YEL061C, strain CIN8 (second series), active compounds read low 0.981 | locus YEL061C, strain CIN8, active compounds read low 1 | locus YER015W, strain faa2, active compounds read low 0.979 | locus YER016W, strain bim1, active compounds read low 0.995 | locus YER110C, active compounds read low 0.973 | locus YER111C, strain swi4, active compounds read low 0.97 | locus YER155C, strain BEM2 (second series), active compounds read low 0.987 | locus YER155C, strain BEM2, active compounds read low 0.988 | locus YER167W, strain BCK2, active compounds read low 0.991 | locus YFR010W, strain ubp6, active compounds read low 0.976 | locus YGL078C, strain dbp3, active compounds read low 0.967 | locus YGL086W, strain mad1, active compounds read low 0.979 | locus YGL167C, strain pmr1, active compounds read low 0.965 | locus YGL173C, strain kem1, active compounds read low 0.968 | locus YGL227W, strain vid30, active compounds read low 0.973 | locus YGL240W, strain doc1, active compounds read low 0.98 | locus YGL248W, strain PDE1, active compounds read low 1 | locus YGL253W, strain hxk2, active compounds read low 0.999 | locus YGR135W, strain pre9, active compounds read low 0.998 | locus YGR229C, strain SMI1, active compounds read low 1 | locus YGR252W, strain gcn5, active compounds read low 1.06 | locus YHR013C, strain ard1, active compounds read low 0.922 | locus YHR027C, strain rpn1, active compounds read low 0.99 | locus YHR030C, strain SLT2, active compounds read low 0.997 and 1.05 | locus YHR079C, strain IRE1 (second series), active compounds read low 0.983 | locus YHR079C, strain IRE1, active compounds read low 1.03 | locus YHR094C, strain hxt1, active compounds read low 0.975 | locus YHR129C, strain ARP1, active compounds read low 1 | locus YHR142W, strain chs7, active compounds read low 1.01 | locus YHR200W, strain rpn10, active compounds read low 1 | locus YIL066C, strain RNR3, active compounds read low 1 | locus YIL073C, strain SPO22, active compounds read low 1 | locus YIL125W, strain kgd1, active compounds read low 0.978 | locus YIR030C, strain dcg1, active compounds read low 0.976 | locus YJL092W, strain hpr5, active compounds read low 0.986 | locus YJL095W, strain BCK1 (second series), active compounds read low 0.993 | locus YJL095W, strain BCK1, active compounds read low 1.05 and 1.02 | locus YJL115W, strain asf1, active compounds read low 0.993 | locus YJL129C, strain trk1, active compounds read low 1.01 | locus YJL134W, strain LCB3, active compounds read low 0.994 | locus YJL154C, strain vps35, active compounds read low 0.998 | locus YJL164C, strain tpk1, active compounds read low 1.01 | locus YJL166W, strain qcr8, active compounds read low 0.992 | locus YJL168C, strain set2, active compounds read low 0.984 | locus YJL187C, strain SWE1 (second series), active compounds read low 1.02 | locus YJL187C, strain SWE1, active compounds read low 0.991 | locus YJR043C, strain POL32, active compounds read low 1.01 | locus YJR066W, strain TOR1, active compounds read low 0.987 | locus YJR075W, strain HOC1, active compounds read low 1 | locus YKL009W, strain mrt4, active compounds read low 1.01 | locus YKL068W, active compounds read low 0.984 | locus YKL085W, strain MDH1 (second series), active compounds read low 0.996 | locus YKL085W, strain MDH1, active compounds read low 0.996 | locus YKL160W, strain elf1, active compounds read low 1.02 | locus YKL190W, strain CNB1, active compounds read low 1.01 | locus YKR001C, strain vps1, active compounds read low 0.948 | locus YKR026C, strain gcn3, active compounds read low 0.979 | locus YKR091W, strain srl3, active compounds read low 0.981 | locus YLL001W, strain dnm1, active compounds read low 1.01 | locus YLL026W, active compounds read low 0.999 | locus YLL041C, strain sdh2, active compounds read low 0.999 | locus YLR027C, strain aat2, active compounds read low 0.998 | locus YLR039C, strain RIC1, active compounds read low 1.04 | locus YLR058C, strain SHM2, active compounds read low 1 | locus YLR102C, strain apc9, active compounds read low 0.977 | locus YLR113W, strain HOG1, active compounds read low 1.05 | locus YLR221C, strain rsa3, active compounds read low 0.999 | locus YLR258W, strain gsy2, active compounds read low 0.988 | locus YLR262C, strain YPT6 (second series), active compounds read low 1 | locus YLR262C, strain YPT6, active compounds read low 1.02 | locus YLR268W, strain sec22, active compounds read low 0.959 | locus YLR320W, strain mms22, active compounds read low 0.97 | locus YLR330W, strain CHS5, active compounds read low 0.996 | locus YLR342W, strain FKS1 (second series), active compounds read low 1.03 | locus YLR342W, strain FKS1, active compounds read low 0.954 | locus YLR357W, strain rsc2, active compounds read low 0.97 | locus YLR370C, strain arc18, active compounds read low 0.991 | locus YLR371W, strain rom2, active compounds read low 0.971 | locus YLR384C, strain iki3, active compounds read low 0.976 | locus YLR418C, strain cdc73, active compounds read low 1 | locus YML016C, strain PPZ1, active compounds read low 0.995 | locus YML032C, strain rad52, active compounds read low 1 | locus YML120C, strain ndi1, active compounds read low 1.01 | locus YML124C, strain tub3, active compounds read low 0.986 | locus YMR058W, strain fet3, active compounds read low 0.985 | locus YMR078C, strain ctf18, active compounds read low 0.969 | locus YMR125W, strain sto1, active compounds read low 0.972 | locus YMR129W, active compounds read low 0.989 | locus YMR205C, strain PFK2, active compounds read low 0.936 | locus YMR223W, strain ubp8, active compounds read low 0.992 | locus YMR231W, strain pep5, active compounds read low 0.969 | locus YMR307W, strain GAS1, active compounds read low 1.06 | locus YNL067W, strain RPL9B, active compounds read low 1.01 | locus YNL071W, strain lat1, active compounds read low 0.984 | locus YNL183C, strain NPR1, active compounds read low 0.996 | locus YNL209W, strain ssb2, active compounds read low 0.978 | locus YNL233W, strain BNI4, active compounds read low 1 | locus YNL248C, strain rpa49, active compounds read low 1.04 | locus YNL250W, strain rad50, active compounds read low 0.978 | locus YNL271C, strain bni1, active compounds read low 1 | locus YNL298W, strain CLA4, active compounds read low 0.972 | locus YNL307C, strain MCK1, active compounds read low 0.97 | locus YNL322C, strain KRE1 (second series), active compounds read low 0.987 | locus YNL322C, strain KRE1, active compounds read low 1 | locus YNR049C, strain mso1, active compounds read low 0.993 | locus YNR052C, strain pop2, active compounds read low 0.986 | locus YOL006C, strain TOP1, active compounds read low 0.962 | locus YOL012C, strain htz1 1.06 | locus YOL147C, strain pex11, active compounds read low 0.983 | locus YOR001W, strain rrp6, active compounds read low 1.03 | locus YOR061W, strain CKA2, active compounds read low 0.977 | locus YOR069W, strain VPS5, active compounds read low 0.992 | locus YOR070C, strain gyp1, active compounds read low 1.01 | locus YOR080W, strain dia2, active compounds read low 0.974 | locus YOR083W, strain WHI5, active compounds read low 1.02 | locus YOR106W, strain vam3, active compounds read low 1.02 | locus YOR136W, strain idh2, active compounds read low 0.981 | locus YOR144C, strain elg1, active compounds read low 0.987 | locus YOR184W, strain ser1, active compounds read low 0.994 | locus YOR231W, strain MKK1, active compounds read low 1.06 | locus YOR265W, strain rbl2, active compounds read low 1 | locus YOR270C, strain vph1, active compounds read low 0.989 | locus YOR290C, strain snf2, active compounds read low 0.922 | locus YOR316C, strain cot1, active compounds read low 0.994 | locus YPL051W, strain arl3, active compounds read low 1.03 | locus YPL078C, strain atp4, active compounds read low 1.01 | locus YPL106C, strain sse1, active compounds read low 0.976 | locus YPL240C, strain hsp82, active compounds read low 0.966 | locus YPL256C, strain CLN2, active compounds read low 1.04 | locus YPR119W, strain clb2, active compounds read low 0.98 | locus YPR141C, strain kar3, active compounds read low 0.98 | locus YPR163C, strain tif3, active compounds read low 0.984 | locus YPR167C, strain met16, active compounds read low 0.972 | strain wtn01, active compounds read low 0.971
